This is part of a sample that, as a whole, favours compounds with a hit. Of some 79,000 tested, about 15% had one in any assay. Unmarked numbers belong to inactive results. The source made the active and inactive calls. No stated cut-off is given here; in the data, active means growth inhibition above about 70%; inactive means the rest.
What was measured:
[1] = NCI Yeast Anticancer Drug Screen. Data for the rad50 strain (AID 155);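 further: 0% = growth of vehicle-only cultures of the same strain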; settings: S. cerevisiae rad50 strain growth inhibition; at 50.0 µM; active compounds read high
Procedure, shortened: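 Compounds were tested on a yeast strain with an engineered DNA damage repair alteration; the reported value is growth inhibition normalised to vehicle treatment.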

[2] = NCI Yeast Anticancer Drug Screen. Data for the mec2-1 strain (AID 157); settings: S. cerevisiae mec2-1 strain, at 50.0 µM, active compounds read high
Procedure, shortened: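 Strain: mec2-1 (DNA repair/cell cycle alteration). Compound exposure, then growth measured; inhibition expressed relative to vehicle.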

[3] = NCI Yeast Anticancer Drug Screen. Data for the sgs1 mgt1 strain (AID 161);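 further: 0% = growth of cultures given vehicle only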; settings: S. cerevisiae sgs1 mgt1 strain, at 50.0 µM, active compounds read high
Procedure, shortened: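 Read-out: growth inhibition vs vehicle controls. Cells: mutant yeast strain deficient in DNA damage repair.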

[4] = NCI Yeast Anticancer Drug Screen. Data for the cln2 rad14 strain (AID 165);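 further: 0% = growth equal to vehicle treated cultures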; settings: S. cerevisiae cln2 rad14 strain, at 50.0 µM, active compounds read high
Procedure, shortened: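 Compounds are applied to the cln2 rad14 yeast strain, and growth is then compared with that of vehicle-treated cultures to give inhibition.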

[5] = NCI Yeast Anticancer Drug Screen. Data for the bub3 strain (AID 167); settings: S. cerevisiae bub3 mutant strain, at 50.0 µM, active compounds read high
Procedure, shortened: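 Growth of a checkpoint-deficient yeast mutant is measured after compound exposure. Values represent inhibition relative to vehicle.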

[6] = NCI Yeast Anticancer Drug Screen. Data for the mlh1 rad18 strain (AID 175); settings: S. cerevisiae mlh1 rad18 strain growth inhibition; at 50.0 µM; active compounds read high
Procedure, shortened: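 Read-out is yeast growth inhibition, calculated against vehicle-only controls. The compound was applied to a strain engineered with DNA damage repair alterations.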

SMILES | growth inhibition [1] | growth inhibition [2] | growth inhibition [3] | growth inhibition [4] | growth inhibition [5] | growth inhibition [6]
O=[N+]([O-])c1ccc2c(N3CCC(CCCC4CCN(c5ncnc6cc([N+](=O)[O-])ccc56)CC4)CC3)ncnc2c1 | 2.55% | -16.7% | 39% | 19.2% | -10.8% | -2.9%
Cc1[nH]c2ccccc2c1C(Cc1ccccc1NC(=O)CCC(=O)O)c1c[nH]c2ccccc12 (stereo not given) | 9% | -5.05% | -4.5% | -1.5% | -0.9% | 1.05%
NC(=O)CSCC(=O)O | -5.9% | -6.2% | 14.5% | -0.15% | -23.2% | -14.1%
O=C(Oc1ccc2ccccc2c1)c1ccccc1 | 28.4% | 4.4% | 28.4% | 21.9% | 2.7% | 10.1%
O=C1/C(=C/c2ccc3c(c2)OCO3)CCC1CN1CCOCC1 (stereo not given) | 91.2% (active) | 94.1% (active) | 90.8% (active) | 92.7% (active) | 90.2% (active) | 90.5% (active)
COC(=O)/C=C1\C(=O)N(C(C)=O)c2ccccc21 | 12.3% | 16.1% | 72.2% (active) | 40.1% | 50.6% | 76.4% (active)
CCC(=O)c1c(O)cc(O)cc1O | -13.8% | -15.6% | 13.7% | -22.6% | 2.5% | -25%
COC(=O)CCCc1ccc2c(c1)CC1(C2)Cc2cc3c(cc2C1)CCCC3 | -14.5% | -20.4% | -11.2% | -15.5% | -11.9% | -3.85%
O=S(=O)(Oc1cccc2ccccc12)c1ccccc1 | -2.7% | -2.5% | -5.05% | -5.45% | 0.95% | 8.4%
CC(C)C1OCC=CCO1 | 7.65% | -6.7% | -13.2% | -9.85% | 13.7% | -3%
N#Cc1sc2nc3c(c(-c4ccccc4)c2c1N)CCCC3 | -8.3% | -4.65% | -0.95% | -8.4% | -8.1% | -5.75%
CN(C)c1ccc(-c2c(C#N)c(O)n(NS(=O)(=O)c3ccccc3)c(=O)c2C#N)cc1 | -28.9% | -10.7% | -14.2% | 13.9% | -21.4% | -14.2%
COc1c(CC=C(C)C)c(O)c(C(CC(C)C)c2c(O)c(CC=C(C)C)c(O)c(C(C)=O)c2O)c(O)c1C(C)=O (stereo not given) | 32.9% | 41.5% | 34% | 41.3% | 38.5% | 31.1%
Cc1ccc(NC(=O)Nc2cccc(Cl)c2)cc1C | -0.1% | 5.05% | -4.95% | -17.2% | 5.1% | -16.6%
NNC(=O)c1nnc(N)o1 | -11.6% | -12.1% | 7.25% | -9.45% | -11.7% | 6.45%
Cc1ccc(S(=O)(=O)/C(C#N)=C/NC(=S)Nc2ccc(S(N)(=O)=O)cc2)cc1 | 12.5% | -21.2% | -4.1% | -6.85% | -10.7% | -10.9%
COCC1C(COC)C2CCC1C2(Cc1ccccc1)Cc1ccccc1 (stereo not given) | 1.4% | 12.4% | 18.1% | -45.4% | 0% | -7.2%
CCCCS(=O)(=O)C1CCCC1=O (stereo not given) | -3.5% | 5.5% | -2.55% | -7.1% | 1.45% | 1.9%
CCOc1cc2c(cc1C(C)c1ccc(OCc3ccccc3)c(OC)c1)OCO2 (stereo not given) | 18.8% | -6.7% | -5.35% | 11.7% | -2.05% | 1.75%
C/C(N=NC(=S)N1CCCCC1)=C1\C=CC=CN1O | 10.8% | -6.8% | 53.8% | 97.8% (active) | 43.2% | 22.1%

SMILES | growth inhibition [1] | growth inhibition [2] | growth inhibition [3] | growth inhibition [4] | growth inhibition [5] | growth inhibition [6]
O=C(NC1(C(=O)O)CC1c1ccccc1)c1ccccc1 (stereo not given) | -1.2% | 21% | 0.05% | -10.2% | 9.05% | 42.8%
O=C1c2cccc3cccc(c23)C(=O)N1CCO | 50.6% | 22.2% | 39.9% | 17.9% | 16.2% | 33.2%
COc1nc(NC2OC(CO)C(O)C(O)C2O)cc(=O)[nH]1 (stereo not given) | -4.2% | -7.45% | 1.45% | -3.15% | -37.7% | -6.45%
CCOC(=O)C(NC(=O)c1ccccc1)(N1CCOCC1)C(F)(F)F (stereo not given) | 25.3% | -20.1% | 8.05% | 15.8% | -3.45% | -44.9%
Cc1ccccc1-[n+]1noc(N)n1 | 4.75% | 0.45% | -14.6% | 3.85% | -0.7% | 12.6%
NN1CCOC1=O | 1.4% | -35.9% | 11.7% | -2.9% | -14.1% | -1.7%
C/C(=C\c1ccccc1)C(=O)c1c(C)cc(C)cc1C | 26.9% | -2.9% | 11.1% | -0.2% | -5.45% | -11.8%
OCC1OC(O)C(CO)OC1O (stereo not given) | 16.1% | -5.2% | 3.7% | 40.2% | 22.2% | -5.2%
CC(=O)Oc1cccn2c(C(=O)C(=O)c3ccc4c(OC(C)=O)cccn34)ccc12 | 5.15% | 1.8% | -12.9% | -0.55% | -4.85% | 14.7%
C/C=C1\OC(n2cnc3c(N)ncnc32)C(O)C1O (stereo not given) | -0.3% | -11.8% | -14.9% | 2.5% | -16.2% | -1.8%
C=C1CCC1 | 1.05% | -11.5% | -14.7% | 10.6% | 6.05% | -3.35%
COC1OCCCO1 | -12.6% | 11.6% | -6.45% | -6.75% | -0.1% | -12.5%
O=S(/N=C/c1ccccc1)c1ccc(Cl)cc1 (stereo not given) | -7.6% | 4.5% | 12.4% | 13.9% | 9.4% | 13%
CCCCCNC(=O)c1csc(-c2csc(CCNC(C)=O)n2)n1 | -18.9% | 4.85% | 4.7% | -26.1% | 16.1% | 3.8%
O=c1ccc(-c2ccccc2)n[nH]1 | -25.4% | -0.2% | -28.3% | 5% | -25.8% | -23.9%
O=C1C=C2CCC(c3ccc(O)cc3)CC2CC1 (stereo not given) | -3% | 7.6% | -1.6% | 7.65% | -0.45% | -8%
OC(NN=C1CCCC1)(C(F)(F)Cl)C(F)(F)Cl | -12.9% | -19.9% | -4.45% | -25.3% | -14.2% | 9.15%
O=C(O)Cc1ccccc1[N+](=O)[O-] | 8.55% | -12.1% | -10.9% | -16.9% | -21.8% | -3.95%
CCOC(=O)c1c(N)sc2c1C(C(=O)OCC)CCC2 (stereo not given) | -28.3% | -10.7% | 3.95% | -24.1% | 19.4% | -11.7%
CCCCN=C(C)CC(=O)CC(=O)c1ccccc1 | 30.3% | 23.1% | 44.4% | -53.6% | 22.4% | 33.9%

From PubChem BioAssay (NCI)
